The Inhibition is the relative decrease from the control value, in per cent.

This assay has as its system Plasmodium falciparum. In words: GSK_TCMDC: Inhibition of Plasmodium falciparum 3D7 in whole red blood cells, using parasite LDH activity as an index of growth. Test compounds present at 2uM. In kind it is functional.
With `COc1ccc(C)c(Nc2ccnc(Nc3cccc(-c4nc5ccccc5[nH]4)c3)n2)c1.Cl`, the Inhibition turned out to be 98%. Regarding `O=C(Nc1ccc2c(c1)CCC2)c1cccc(N2CCN(c3ccncc3)CC2)c1.O=C(O)C(F)(F)F`, the Inhibition is listed as 92%. The compound `Cc1cc(C2CCN(CCCCNC(=O)c3ccc(NC(=O)c4ccc(Cl)cc4)cc3)CC2)c(C)cc1OCc1nccn1C.Cl` came in with an Inhibition of 100%. Take `N#Cc1ccc(NC2(C(=O)N3CCN(c4cccc(Cl)c4)CC3)CC2)c2ccccc12`: the Inhibition was 94%.

For the compound `COc1cc(C(=O)N2CCOC(CCN3CCC(Cc4ccc(F)cc4)CC3)(c3ccc(Cl)c(Cl)c3)C2)cc(OC)c1OC` (stereo not given), the Inhibition turned out to be 88%.

`CN(C)c1ccc(C=Cc2nc(=O)c3ccccc3o2)cc1` displayed an Inhibition of 96%.

Compound `Cc1ccc(Oc2c(-c3ccccc3CN3CCCC3CN(C)C)cnn(C)c2=O)cn1.O=C(O)C(F)(F)F` (stereo not given) showed an Inhibition of 88%. `Cc1cccc2nc(-c3cccc(-c4cccc(NC(=O)Nc5ccc(Cl)c(Cl)c5)c4)c3)[nH]c12` showed an Inhibition of 100%.

`COc1ccc(C2c3cc(OC)c(OC)cc3C(=NO)C2C)cc1OC` (stereo not given): the Inhibition stood at 90%. For the compound `CCOc1cc(C(=O)NCCc2ccc(Cl)c(Cl)c2)ccc1-c1nc2cc(Cl)ccc2[nH]1`, the Inhibition was 100%. As to `Clc1ccc2c(NN=Cc3ccco3)ccnc2c1`, the Inhibition was determined as 100%. Regarding `CCc1cc2c(N)nc(N)nc2nc1-c1ccccc1`, the Inhibition was 91%. In the case of `O=C(O)C(F)(F)F.O=c1[nH]c2ccc(Nc3nccc(NCCc4ccccc4)n3)cc2[nH]1`, the Inhibition was found to be 100%. `O=C(NCC1CCN(C/C=C/c2ccccc2)CC1)Nc1ccc(Oc2ccccc2)cc1`: the Inhibition is listed as 83%. Consider `FC(F)(F)c1cccc(N=C(S)NN=Cc2ccccn2)c1`, for which the Inhibition is on record as 100%. For `CN1CCN(c2ccnc3ccc(NC(=O)Nc4ccc5c(c4)CCCC5=O)cc23)CC1`, the Inhibition is recorded as 100%. Compound `CC(C)(C)c1ccc(CN2CCC(NC(=O)c3ccc(-c4cccc(C(F)(F)F)c4)s3)CC2)cc1.O=C(O)C(F)(F)F` came in with an Inhibition of 100%. Take `Fc1ccc(Nc2ccnc3cc(-c4cccc(CN5CCCCC5)c4)ccc23)c(Cl)c1`: the Inhibition was determined as 91%.

Compound `O=C(Nc1ccc(N2CCCN(Cc3cccc(F)c3)CC2)cc1)c1ccc(F)cc1.O=C(O)C(F)(F)F` had an Inhibition of 96%. Consider `CCNc1cc(C(=O)N[C@@H](Cc2ccccc2)[C@H](O)CNCc2cccc(OC)c2)c(OC)c(N2CCCCS2(=O)=O)c1`, for which the Inhibition amounted to 97%. Regarding `COc1ccc(NC(=O)c2ccc(-c3nc(-c4ccccc4)cs3)cc2)cc1N1CCN(C)CC1.O=C(O)C(=O)O`, the Inhibition is given as 93%. Compound `CC(C)(C)COc1ccc2c(N)n[nH]c2c1.Cl` yielded an Inhibition of 90%.

With `COc1cc2nc(NCCCOC(C)C)n3nc(-c4ccccc4)nc3c2cc1OC`, the Inhibition is recorded as 94%. Next, `Cc1onc(-c2ccccc2)c1-c1nc(NCc2ccccc2Cl)no1`: 99%; `CCCC1(NC[C@@H](O)[C@H](Cc2ccccc2)NC(=O)c2cc(NCC)cc(N3CCCCS3(=O)=O)c2)CC1.Cl`: 98%. With `O=C(/C=C/c1ccc(Cl)c(Cl)c1)NCCCCCN1CCC(NC(=O)Nc2ccc([N+](=O)[O-])cc2)CC1`, the Inhibition was determined as 100%. `COc1ccc2nccc([C@@H](O)CN3CCC(NCc4cc5ccccc5[nH]4)CC3)c2c1.CS(=O)(=O)O` yielded an Inhibition of 92%. Consider `CCCCc1ccc(C(=O)Nc2ccc3nc(N4CCN(C)CC4)cc(C)c3c2)cc1`, for which the Inhibition is 90%. Take `Oc1c(C(Nc2ccccn2)c2ccc(Cl)cc2Cl)ccc2cccnc12` (stereo not given): the Inhibition amounted to 88%. Consider `Cl.O=C(Nc1ccc(NC2=NCCN2)cc1)c1ccc(C(=O)Nc2ccc(NC3=NCCN3)cc2)cc1`, for which the Inhibition is 91%.

For the compound `CN(C)Cc1ccc(-c2ccc3c(Nc4ccc(Cl)cc4F)ccnc3c2)o1`, the Inhibition turned out to be 100%. Consider `Cc1c(NCCCNCc2cc(Cl)cc(Cl)c2Cl)[nH]c2ccccc2c1=O.Cl`, for which the Inhibition was 100%. Next, `CN1CCN(CCCN(Cc2csc(-c3ccc(CNCc4ccccc4)cc3)n2)S(=O)(=O)c2cccc3cccnc23)CC1.O=C(O)C(F)(F)F`: 89%. Next, `Cc1cccc2nc(-c3ccc(-c4cccc(CNCCCN5CCCC5=O)c4)cc3)[nH]c12.O=C(O)C(F)(F)F`: 96%; `COc1ccc(CCCN2C(=O)C(c3ccccc3)(c3ccccc3)N=C2N)cc1.O=C(O)C(F)(F)F`: 94%; `CCn1cc2c3c(cc(C(=O)N[C@@H](Cc4ccccc4)[C@H](O)CNC4CCOCC4)cc31)N(C)S(=O)(=O)CC2`: 98%. Regarding `O=C1Nc2ccc3ncccc3c2/C1=C/Nc1ccc(Cn2ccnc2)cc1`, the Inhibition amounted to 100%. Compound `COC(=O)c1ccc2nc(-c3cc(OC)c(O)c(C(=O)NC4CCN(Cc5ccccc5)CC4)c3)[nH]c2c1` yielded an Inhibition of 85%. Compound `Cc1ccc(C(=O)Nc2ccc(Nc3ccnc4cc(-c5ccccn5)ccc34)cc2O)cc1.Cl` came in with an Inhibition of 100%. As to `O=C(Nc1cccc(CN2CCCN(Cc3ccc(O)cc3)CC2)c1)c1cc2ccccc2o1.O=C(O)C(F)(F)F`, the Inhibition came to 95%.

For the origin of these results see ChEMBL document CHEMBL1157539, “Thousands of chemical starting points for antimalarial lead identification” (Nature, 2010).
